Source: PubChem (National Center for Advancing Translational Sciences (NCATS))
NS1 inh: qHTS Assay for Inhibitors of Influenza NS1 Protein Function | Potency, µM (series often up to 46.1 µM), for the others: top-dose activity, positive = more growth | 270,000 compounds, 0.4% hits; calls by dose curve; also: actives are rising curves; nearly all actives have a fitted effect of over 50% in size
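Read-out: OD600 growth recovery of NS1-expressing budding yeast. Cells grown overnight at 30C in -URA glucose medium, washed, resuspended and diluted 1:100 in 2% galactose assay medium, pH 6.0. Same strain lacking NS1 served as positive control.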
Pf growth 96h: Primary qHTS for delayed death inhibitors of the malarial parasite plastid, 96 hour incubation. P. falciparum luciferase reporter growth, 96 h. Potency, µM (top dose mostly 28.7 µM), for the others: at the top dose activity change, negative = inhibition, usual class: inhibitors. 320,000 compounds, 6.9% hits. AID 504834, 2011; also: % is scaled to controls: 0 for no effect and ±100 for the full control effect
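Readout is luminescence from an integrated firefly luciferase in P. falciparum. Red cells, 2% hematocrit and 0.05% parasitemia final, were cultured with compound through two parasite generations (96 hours) at 37 C, 5% CO2.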
AMA1-RON2 inh: qHTS for Inhibitors of AMA1-RON; Towards Development of Antimalarial Drug Lead: Primary Screen. AlphaScreen AMA1-biotinylated RON2 peptide binding. Potency, µM (titrated, usually from 58.2 µM), for the others: at the top dose activity change, negative = inhibition, hits mostly inhibitors. 360,000 compounds, 0.2% hits. AID 720542, 2013;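 also: 0% = vehicle wells and -100% = peptide control; nearly all actives have a fitted effect of over 45% in size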
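AMA1 (3D7) with his tag at 25 nM final met compounds first, then biotinylated RON2 peptide at 25 nM; detection used donor plus acceptor beads, 10 µg/mL apiece, read by AlphaScreen after 30 min at room temperature.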
SARS PLpro yeast: qHTS of Yeast-based Assay for SARS-CoV PLP | S. cerevisiae expressing SARS-CoV PLpro, growth rescue | 330,000 compounds, 0.19% hits | AID 485353, 2010 | Potency, µM (highest dose often 32.9 µM), without a hit: at the highest dose activity, positive = growth rescue, usual class: activators; calls by dose curve; also: 0% is about no effect; nearly all actives have a fitted effect of over 55% in size
Pf growth 48h: Primary qHTS for delayed death inhibitors of the malarial parasite plastid, 48 hour incubation | P. falciparum luciferase growth in erythrocytes, 48 h | Potency, µM (top dose mostly 28.7 µM), for inactives: top-dose activity change, negative = inhibition, actives largely listed as inhibitors | 310,000 compounds, 5.9% hits | AID 504832, 2011; also: % is scaled to controls: 0 for no effect and ±100 for the full control effect
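Parasite viability was followed by luminescence of a genomically integrated firefly luciferase. Cultures held 0.1% parasitemia at 2% hematocrit (final), incubated under 5% CO2 at 37 C.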
HCV inh: qHTS Assay for Inhibitors of Hepatitis C Virus (HCV) | Huh7.5.1 HCVcc-Cre infection, luciferase reporter, 44 h | Potency, µM (series often up to 41.8 µM), for the others: top-dose activity change, negative = inhibition, actives largely listed as inhibitors | 340,000 compounds, 3.4% hits | AID 651820, 2012; also: % is scaled to controls: 0 for no effect and ±100 for the full control effect
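HCVcc-Cre virus at an moi near 0.5 was added right after compound to cells cultured 4 h from seeding (1,000 cells/well). Luciferase activity was determined 44 h later, 15 min after substrate addition at RT.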
The depositor's hits bear a star; ? = inconclusive; · = no result shown; ! = a repeat was not active. The list is not random: actives were taken first. Their share in the collection is about 12%. Unless noted, calls follow the shape of the dose curve; as a rule, active = well fitted curve in the direction sought with a large enough effect; inconclusive = small, poorly fitted or top-dose-only effect, or another doubt; inactive = no such curve, though single readings can be large; an effect the other way counts as inactive or inconclusive. Potency is read from the fitted curve at half-maximal effect.

SMILES | NS1 inh | Pf growth 96h | AMA1-RON2 inh | SARS PLpro yeast | Pf growth 48h | HCV inh
CCNC(=O)/C(C#N)=C/c1c(N2CCN(c3ccc(OC)cc3)CC2)nc2c(C)cccn2c1=O | 1.9% | ? | -22.4% | 4.7% | ? | -21.3%
Cc1c(/C=N/NC(=O)CNc2ccccc2)c2ccccn2c1C(=O)c1ccc(Cl)cc1 | ? | 3.29µM* | -11.7% | 4.8% | 3.29µM* | -42.0%
O=C(Cn1ncc2c3ccccc3n(Cc3ccc(Cl)cc3)c2c1=O)NCCCN1CCCC1=O | 8.8% | 13.1µM* | 0.0% | -1.2% | -21.0% | -23.9%
S=c1[nH]nc(COc2cccc3ccccc23)n1Cc1ccccc1 | 6.5% | -5.4% | 72.3% | -0.9% | 5.4% | 9.4%
COc1cccc(/C=C2\SC(=O)N(CC(=O)NC3C=CS(=O)(=O)C3)C2=O)c1 (configuration not stated) | -0.2% | 11.7µM* | -3.4% | 0.5% | ? | 1.9%
Cc1ccc(S(=O)(=O)CCC(=O)Oc2ccc(-c3nnco3)cc2)cc1 | · | 1.3% | -0.1% | 1.7% | -21.5% | 4.0%
Cc1ccc(-c2cc3cccc[n+]3cc2-c2ccc(C)cc2)cc1 | 18.8% | ? | 2.9% | -36.3% | 0.415µM* | ?
O=C(C1=C[C@H](c2csc3ccccc23)C[C@H](OCc2ccc(CO)cc2)O1)N1CCN(Cc2ccccc2)CC1 | -37.4% | 9.28µM* | ? | -4.2% | ? | ?
CCCn1cc(CN2CCC(n3nccc3NC(=O)c3ccc4c(c3)OCO4)CC2)c(C)n1 | 1.2% | 9.28µM* | -6.5% | 3.3% | 2.8% | 0.6%
Cc1ccc2[nH]c(=O)c(CN(C(=O)c3cccs3)c3ccccc3)cc2c1 | 5.2% | ? | -1.1% | 1.3% | -1.9% | ?
O=C(Cn1cnc2c(OCc3ccccc3)ncnc21)NCCCN1CCCC1=O | · | · | 6.7% | 2.0% | · | 0.562µM*
COCC(C)NS(=O)(=O)c1ccc(C(=O)NCCCn2ccc3ccccc32)cc1 (configuration not stated) | 21.6% | 3.7% | -5.9% | 0.0% | 5.2% | -12.2%
COC(=O)c1cc(C(=O)OC)cc(-n2c(C)cc(C(=O)CC#N)c2C)c1 | ? | · | 13.2% | · | 10.4µM* | -19.4%
CN(C)c1ccc(NC(=O)C2C3C=CC(C3)C2C(=O)O)cc1 (configuration not stated) | 8.1% | ? | -9.4% | 0.4% | 2.62µM* | 10.0%
COc1cccc(/C=C2\SC(=O)N(CC(=O)NC3CCS(=O)(=O)C3)C2=O)c1 (configuration not stated) | -5.4% | ? | 36.6% | 0.8% | ? | 12.1%
Cc1ccccc1Nc1nc(-c2sc(NC(=O)c3ccco3)nc2C)cs1 | ? | ? | 13.1% | -4.6% | 11.7µM* | ?
COc1cc(CCC(C)=O)ccc1OC(=O)c1c(F)cccc1Cl | -4.9% | 445.3% | -7.5% | -2.5% | 485.0% | 11.2µM*
CCCCCn1c(=N)c(S(=O)(=O)c2ccc(Cl)cc2)cc2c(=O)n3cccc(C)c3nc21 | -5.7% | 11.8% | 5.8% | 2.8% | 1.85µM* | ?
CCOc1ccc(Br)cc1S(=O)(=O)NCc1ccc(S(N)(=O)=O)cc1 | 1.1% | -18.9% | 24.4% | 1.5% | -7.5% | 2.4%
Clc1ccccc1/C=N/NC1=Nc2cccc3cccc1c23 | 24.8% | 282.1% | -3.4% | 0.6% | 241.8% | -12.5%
CCc1noc(C)c1C(=O)Nc1ccc(C)c(S(=O)(=O)N2CCCCCC2)c1 | · | ? | -1.1% | 9.1% | 10.4µM* | 12.6µM*
CC1=C(C(=O)OC(C)C)C(c2ccc(Cl)cc2)n2c(sc(=Cc3ccc(OCC(=O)O)cc3)c2=O)=N1 (configuration not stated) | · | · | 1.2% | · | · | ·
C=CCc1cccc(Cl)c1OCCCNC1CCCC1 | -10.2% | ? | -3.6% | -1.8% | ? | 10µM*
C=C(C1=CCN(S(=O)(=O)C(C)(C)C)[C@@H]1CCO)c1ccccc1 | · | · | 6.3% | · | · | 2.1%
COc1ccc(N(Cc2cc3cc(OC)ccc3[nH]c2=O)C(=O)C2CCCO2)cc1 (configuration not stated) | -17.3% | 42.1% | 11.1% | 8.7% | ? | 7.0%
SMILES | NS1 inh | Pf growth 96h | AMA1-RON2 inh | SARS PLpro yeast | Pf growth 48h | HCV inh
O=C(NCc1ccco1)c1ccc(Cn2c(=O)c3ccccc3n(Cc3cccc(F)c3)c2=O)cc1 | 8.3% | · | 1.1% | 1.9% | · | -27.1%
CN1CCN(CCOC2c3ccccc3CSc3ccc(Cl)cc32)CC1 (configuration not stated) | -16.0% | 10.4µM* | -24.8% | 17.8% | ? | ?
Cc1nc(-n2[nH]c3c(c2=O)CCCC3)[nH]c(=O)c1Cc1ccccc1 | -35.7% | ? | 11.5% | 5.6% | ? | 7.08µM*
CCc1ccccc1NC(=O)CN1CCN(C(=O)CCC(=O)N2CCC(c3ccccc3)=N2)CC1 | · | ? | -0.2% | -7.4% | ? | ?
CCOC(=O)[C@@H]1[C@H]2COc3ccc(Br)cc3[C@H]2N2C(=O)N(c3ccc(F)cc3)C(=O)[C@]12C | 28.2% | ? | -3.0% | -4.1% | ? | -8.6%
CCCC(=O)NCCCCNC(=O)CCC | 0.7% | 0.6% | -3.6% | -0.3% | -3.0% | 5.5%
COc1ccc(Br)cc1CN1CCCC(C(=O)N2CCCCC2)C1 (configuration not stated) | -8.2% | ? | ? | 12.7% | · | -16.4%
CCn1c(NCc2ccccc2NS(=O)(=O)c2ccc(C)cc2)nc2ccccc21 | -33.5% | 71.2% | -5.0% | 10.3% | -19.6% | 14.1µM*
O=C1C(O)=CC(=C(c2ccccc2)c2ccccc2)c2ccccc21 | · | · | 10µM* | · | · | ?
OCCOc1ccccc1 | · | 0.0% | -4.2% | -2.1% | -14.5% | 27.0%
S=C(Nc1ccccc1)N1CCN(C(=S)Nc2ccccc2)CC1 | · | 5.22µM* | · | 3.7% | 0.0% | ·
CCOC(=O)CN(C(=O)CSc1nnc2c(n1)[nH]c1ccc(OC)cc12)c1ccc(F)cc1 | -20.5% | 7.5% | 2.7% | 1.8% | 9.28µM* | -7.5%
